KCNH2 3.1 block: blocks the human KCNH2 3.1 channel isoform. U2OS KCNH2 3.1, thallium flux FluxOr; active compounds read low. activity change, % (tested at about 1.8 µM). 340,000 tested, 0.95% active;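 active = maximum activity change below -70%; inconclusive = maximum activity change from -70% to -50%; inactive = maximum activity change above -50%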;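 note: thallium influx rate constant from kinetic fluorescence after stimulation buffer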
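Thallium flux via FluxOr fluorescence (Red40 quencher, 45 min loading) in U2OS cells virally expressing the KCNH2 3.1 isoform (1.77 x 10^8 /mL virus, overnight at 37 C). Rate constants from 2-min kinetic reads post-stimulation, normalised to positive and negative controls.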
TRPML1 blocker: blocks the human TRPML1 channel; Q9GZU1; TRPML1-inducible cells, Ca2+ dye fluorescence, FDSS; active compounds read low; inhibition of EC80 agonist-evoked calcium signal; activity change, negative = inhibition, % (no concentration beside the values); 390,000 tested, 0.02% active; AID 624415; in the data active = activity change below about -50%; inconclusive = between about -30% and that limit;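 note: stimulus is agonist 54-4 at its EC80 concentration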
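Tet-induced TRPML1-DL cells loaded with Ca8 no-wash calcium dye were read kinetically on FDSS. Compound addition was followed by EC80 agonist 54-4 (4 uM final); inhibition was read over 110 s.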
TRPV1 PAM: potentiators of human vanilloid receptor 1 (TRPV1); Q8NER1; TRPV1-expressing cells, Fluo-8 calcium influx, capsaicin EC20 potentiation; 320,000 tested, 0.02% active; potentiation, % at 8.33 µM; AID 540277; in the data active = potentiation above about 80%; inconclusive = between about 30% and that limit
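Fluo-8 calcium influx in TRPV1-expressing cells, kinetic read (ex 480/em 520 nm). Compound added and read 3 min for agonist activity, followed by capsaicin at EC20 final and 2 min further read for enhancement.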
KCNH2 WT inh: inhibitors of human wildtype KCNH2 potassium channel; U2OS, BacMam KCNH2, thallium flux FluxOr; active compounds read low; activity change, % at 1.84 µM; 340,000 tested, 0.37% active; AID 720551;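 active = maximum activity change below -70%; inconclusive = maximum activity change between -70% and -50%; inactive = maximum activity change above -50%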
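U2OS cells transduced with wild-type KCNH2 virus are loaded with FluxOr dye for 45 min, and thallium flux is measured in kinetic reads before and after stimulation buffer. Rate constants are normalized to DMSO controls.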
TRPML1 agonist: agonists of human TRPML1 channel | TRPML1-expressing cells, Ca2+ dye fluorescence, FDSS | Q9GZU1 | activation, % (concentration not given with the values) | 410,000 tested, 0.12% active | AID 624414; in the data active = activation above about 50%; inconclusive = mostly about 30% to 49%
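In this qHTS format, compounds were pin-transferred onto Ca8-dye-loaded TRPML1-DL cells induced with Tet overnight, and intracellular Ca2+ fluorescence was recorded kinetically for 110 s after a 10 s baseline. A subsequent 4uM final 54-4 (EC80) addition followed by a second 110 s read served as the antagonist phase.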
TRPV1 agonist: activates the human vanilloid receptor TRPV1; Q8NER1; 320,000 tested, 0.19% active; activation, % at 8.33 µM; AID 540275; TRPV1-expressing cells, Fluo-8 calcium influx, agonist mode; in the data active = activation above about 80%; inconclusive = between about 30% and that limit
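Fluo-8 calcium influx in TRPV1-expressing cells, kinetic read (ex 480/em 520 nm). Compound added and read 3 min for agonist activity, followed by capsaicin at EC20 final and 2 min further read for enhancement.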
A number is an active result; 0 = inactive; ? = inconclusive; - = no result given. Most compounds without a hit are left out; they make up all but 1.3% or so of the library.

SMILES | KCNH2 3.1 block | TRPML1 blocker | TRPV1 PAM | KCNH2 WT inh | TRPML1 agonist | TRPV1 agonist
COc1ccc(C2Nc3ccccc3-c3nnc(SC)nc3O2)cc1C (configuration not stated) | - | 0 | - | - | 0 | -
CCOc1ccccc1-c1c2cc(O)c(=O)cc-2oc2cc(O)c(O)cc12 | 0 | 0 | 0 | 0 | 110.0 | ?
Cc1ccc(/C=C2\SC(N3CCCC3)=NC2=O)cc1 | - | - | 0 | - | - | ?
Cc1ccc(C(=O)NC2CC3CCCC(C2)N3Cc2ccccc2)cc1 (configuration not stated) | 0 | 0 | 0 | 0 | 0 | 0
COC(=O)c1ccc(OCC2c3cc(OC)c(OC)cc3CCN2C(=O)c2cccc(C)c2)cc1 (configuration not stated) | - | 0 | - | - | 0 | -
O=C(COC(=O)CNC(=O)C1CCCCC1)NC1CC1 | - | - | - | - | 0 | -
CCc1ccccc1NC(=O)Cn1c(=O)n(CCc2ccccc2)c(=O)c2sc3ccccc3c21 | - | 0 | - | - | 0 | -
COc1ccc([C@]23Cc4cc(C#N)ccc4C(O2)c2c(c4ccc(OC)cc4oc2=O)O3)cc1 | - | - | 0 | - | - | 0
O=C(CN1CCN(Cc2ccc(Cl)cc2)C1=O)NCCCN1CCOCC1 | 0 | 0 | 0 | 0 | 0 | 0
CC(=O)Nc1ccc(C(=O)OCC(=O)Nc2ccccc2Sc2ccccc2)cc1 | -79.4 | 0 | 0 | 0 | 0 | ?
COc1ccc(C(=O)N(C)C2CCCN(Cc3ccccc3F)C2)cc1OC (configuration not stated) | 0 | 0 | 82 | 0 | 0 | 0
Cc1c(-c2cccc(NC(=O)Nc3ccccc3)c2)nc2ncccn12 | - | 0 | - | - | 0 | -
Cc1cc(C=O)cc(C)c1[N+](=O)[O-] | - | - | - | - | 0 | -
CCc1c(C)nc(SCC(=O)N2CCN(c3ccccc3)CC2)[nH]c1=O | - | 0 | 0 | -79 | 0 | ?
NC(=O)C1CCN(C(=O)c2ccc3nc(-c4ccccc4)c(-c4ccccc4)nc3c2)CC1 | 0 | 0 | 0 | 0 | 0 | 81
CCN1C(=O)/C(=C/c2ccc(N3CCCC3)cc2)NC1=S | 0 | 0 | 0 | 0 | 64.1 | ?
CCOc1ccc(C2C(C(=O)Nc3ccccc3C)=C(C)Nc3nnnn32)cc1 (configuration not stated) | - | 0 | - | - | 0 | -
CCCCCCCN1C2=NCCCN2c2ccccc21 | -80.2 | 0 | 0 | 0 | 0 | 0
COc1cccc(COc2ccc3ccc(=O)oc3c2)c1 | -74 | 0 | 0 | 0 | 0 | 0
O=C(NCc1ccccc1)c1cccc(OCC(=O)N2CCN(C(=O)c3ccco3)CC2)c1 | -97 | 0 | 0 | 0 | 0 | 0
OCCN1CCN(C2Cc3cc(Cl)ccc3Sc3ccc(Cl)cc32)CC1 (configuration not stated) (tested in a mixture with another compound) | 0 | 0 | 0 | 0 | 0 | 0
COc1ccc(-c2[nH]ncc2CN2CCC(C(=O)c3ccc(F)cc3)CC2)cc1 | -93.5 | 0 | 0 | 0 | 0 | 0
O=C(Nc1nc(-c2ccc3c(c2)OCCO3)cs1)c1ccc(Br)o1 | -74 | 0 | - | 0 | 0 | -
COc1ccc(NC(=O)CN2CCc3ccccc3C2)c(OC)c1 | 0 | 0 | 0 | -246.6 | 0 | 0
Cc1ccc(S(=O)(=O)N2C[C@@H]3[C@H]4CC[C@H](C4)[C@@H]3[C@@H](C)[C@@H]2C2CCCCC2=O)cc1 (some centres not stated) | 0 | 0 | - | 0 | 92.5 | -
SMILES | KCNH2 3.1 block | TRPML1 blocker | TRPV1 PAM | KCNH2 WT inh | TRPML1 agonist | TRPV1 agonist
COc1ccccc1/C=N/NC(=O)c1ccc2c(c1)OCO2 | 0 | 0 | 0 | 0 | 0 | 0
Cc1cc(C)cc(OCC(=O)NNC(=S)NC(=O)C2CC2)c1 | -70 | 0 | 0 | 0 | 0 | 0
O=C(Nc1ccccc1Oc1cccnc1)C1CCCN(Cc2ccccc2O)C1 (configuration not stated) | 0 | 0 | 0 | 0 | 0 | 0
CCOC(=O)c1cc(-c2ccccc2)n(CC(=O)Nc2ccccc2OCC)c1C | - | 0 | - | - | 0 | -
O=C(CCN1CCN(C(c2ccccc2)c2ccccc2)CC1)N/N=C/c1ccc(O)cc1O | 0 | 0 | 0 | 0 | 0 | ?
CCn1c(N2CCN(C(=O)/C=C/c3ccccc3)CC2)nc2ccccc21 | -90 | 0 | 0 | ? | 0 | 0
